TAG inh – inhibitors of triacylglycerol accumulation, primary screen, cell-based, uHTS, fluorescence, H9c2 | AID 651582, 2012 | inhibition, % at 12.5 µM | actives 0.66% (n = 230,000) | H9c2 cells, Nile Red lipid (TAG) fluorescence; cells loaded with 200 µM oleic acid;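 active = pattern-corrected inhibition of lipid staining of at least 50% with the nuclear-stain viability signal not falling by more than 50%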;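 note: 0% = DMSO wells and 100% = triacsin C control wells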
Jurkat NFkB inh – inhibitors of induced NF-kB luciferase reporter, primary screen, TCR NF-kB activation inhibitor project, cell-based, luminescence, uHTS; Jurkat, PMA/ionomycin-induced NF-kB luciferase reporter; inhibition, % at 4 µM; actives 0.53% (n = 330,000); AID 435003, 2010; in the data active = inhibition above about 50%
aSyn 5UTR inh – MLPCN primary screen, SNCA 5' untranslated region; alpha-synuclein 5'UTR reporter, inhibitor activity; inhibition, % (tested at 7.5 µM); actives 0.82% (n = 300,000); AID 1813, 2009; in the data active = inhibition above about 60%;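 note: H4 neuroglioblastoma cells stably carrying SNCA 5'UTR luciferase fusion; 0% = DMSO wells and 100% = positive control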
Shn3 3UTR inh – reduction of Shn3 3'UTR firefly luciferase signal, primary screen, Schnurri-3 inhibitor project, cell-based, Clone20 osteoblasts, set 2 | actives 0.52% (n = 360,000) | inhibition, % at 12.5 µM | Clone20 osteoblast Shn3 3'UTR firefly luciferase, 24 h;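 active = mean inhibition of at least 75% with every replicate also reaching 75%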;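 note: 0% = median of neutral control wells and 100% = pilot-screen positive control compound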
697 NFkB inh – inhibitors of PMA/ionomycin-induced NF-kB reporter, 697 cells, primary screen, B-cell NF-kB inhibitor project, cell-based, luminescence, uHTS; 697 B-cell NF-kB luciferase reporter, 16 h; AID 435022, 2010; inhibition, % at 4 µM; actives 0.33% (n = 330,000); in the data active = inhibition above about 35%
Gli-Sufu block – Gli-Sufu pathway antagonists, primary screen, luciferase luminescence, Sufu-KO-LIGHT cells, uHTS; Sufu-KO-LIGHT fibroblasts, Gli luciferase reporter luminescence; inhibition, % at 5 µM; actives 0.74% (n = 340,000);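 active = inhibition above about 55%, limit read from the data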;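 note: 0% = DMSO-treated cells and 100% = wells with medium but no cells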
Gli-Sufu confirm – Gli-SUFU pathway antagonists, confirmation, single concentration, luciferase luminescence, Sufu-KO-LIGHT cells; shares compounds with Gli-Sufu block; actives 40% (n = 2,500); Gli luciferase reporter; inhibition, % at 5 µM;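 active = mean inhibition at 5 µM reaching about 45%, limit read from the data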;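 note: plate controls were DMSO-treated cells for no effect and wells lacking cells for full effect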
SufuKO cytotox – cytotoxicity in Sufu-KO-LIGHT cells, confirmation, cytotoxicity control for Gli-SUFU antagonist project, cell-based, ATP luminescence, single concentration. shares compounds with Gli-Sufu block. cytotoxicity, % at 5 µM. actives 32% (n = 2,500);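 active = mean cytotoxicity at 5 µM above about 25%, limit read from the data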;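 note: cells exposed to compound overnight for roughly 16 to 18 hours; plate controls were DMSO wells with cells for no effect and medium without cells for full effect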
Wnt3a counter – Wnt3a reporter signal inhibition, confirmation, counter-screen for Gli-SUFU antagonist project, Wnt-LIGHT cells, luminescence, single concentration; actives 20% (n = 2,500); shares compounds with Gli-Sufu block; Wnt3a-driven luciferase reporter; inhibition, % at 6.25 µM; AID 651995, 2013;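 active = mean inhibition above about 25%, limit read from the data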
* hit, by the source's call; x = no result given. Most compounds without a hit are left out; they make up all but 2.3% or so of the library.

SMILES	TAG inh	Jurkat NFkB inh	aSyn 5UTR inh	Shn3 3UTR inh	697 NFkB inh	Gli-Sufu block	Gli-Sufu confirm	SufuKO cytotox	Wnt3a counter
O=[N+]([O-])c1cc(CN2CCCC2)c2cccnc2c1O	x	x	x	-27	x	20	x	x	x
CCOC(=O)N1CCC(NC(=O)CSCc2nc(-c3ccc(OC)cc3)oc2C)CC1	x	9	18	23	10	21	x	x	x
Nc1ccc(O)cc1C(=O)OCC(=O)c1ccc(C2CCCCC2)cc1	x	x	-37	24	x	66*	66*	33*	29*
CCOc1ccc(C(C)=O)cc1NC(=O)/C=C\C(=O)O	6	-19	8	-1	12	-3	x	x	x
CCc1c(O)nc(SCC(=O)Nc2nc3ccccc3s2)n(-c2ccc(C)cc2)c1=O	11	-45	-52	-9	-96	4	x	x	x
COc1ccc(-c2cn(-c3ccccc3)c3[n+]2CCS3)cc1	x	26	-7	69	-5	81*	82*	33*	30*
CCOC1OC(=O)C(Cl)=C1Nc1ccccc1C (stereo not drawn)	x	0	5	2	9	0	x	x	x
Cc1ccccc1NC(=O)CSc1nc2cc3c(cc2cc1C)CCC3	x	47	15	0	-33	54	40	29*	-41
Cc1cc2oc3ccc(NCCCN4CCOCC4)cc3c(=O)c2cc1C	-14	-94	-97	1	-78	1	x	x	x
Cn1nc(CC(=O)NCc2ccc(C(F)(F)F)cc2)c2ccccc2c1=O	-5	30	-10	72	-28	55*	52*	25*	17
COc1ccc(S(=O)(=O)NCc2cc(=O)n(C)c(=O)n2C)cc1F	x	3	-3	7	-5	-4	x	x	x
CN(CC(=O)Nc1ccc(F)cc1)C(=O)COC(=O)c1cc(Br)c(Br)s1	-18	x	x	13	x	65*	9	-13	-6
Cc1ccc(-c2c3c(nc4sc(C(N)=O)c(N)c24)CCC3)cc1	-12	-36	-52	8	-27	-1	x	x	x
Cc1ccc(Cl)cc1NC(=O)c1cc2ccccc2cc1O	0	13	54	73	-14	61*	71*	26*	56*
COc1ccccc1CCNC(=O)c1ccc(C)o1	x	-23	-18	-34	-4	57*	4	25	-1
CCCCCCCC[n+]1c(C)n(-c2ccccc2)c2ccc(NC(C)=O)cc21	16	11	-10	70	-49	76*	78*	31*	9
CC(C)(C)NC(=O)C(=O)NNC(=O)c1cccc(F)c1	13	-6	-89	-25	-25	84*	-1	9	-28
CN(C)S(=O)(=O)c1ccc(S(=O)(=O)N2CCCC(C(=O)NC3CCCC3)C2)cc1 (stereo not drawn)	x	16	-1	69	-8	70*	28	33*	3
CN(c1cccc(Cl)c1)S(=O)(=O)c1cccc(C(=O)Nc2nc3ccccc3[nH]2)c1	x	9	-26	30	-30	17	x	x	x
COc1ccccc1CNC(=O)CN1C(=O)NC(c2ccccc2)(c2ccccc2)C1=O	5	10	x	15	4	-4	x	x	x

Screening data as filed in PubChem BioAssay.
